Source: PubChem BioAssay (NCATS)
Inconclusive results are not listed. Calls of active or inactive are those of the source. The call rests on the fitted dose curve; in most records, active means well fitted inhibition curve with a large enough effect; inconclusive means small, poorly fitted or top-dose-only effect; inactive means flat fitted curve, though single readings scatter.

tested on: astro; assay: Drug repurposing screens with cells derived from glioblastoma tumor samples (AID 1345199); settings: viability, ATP luminescence, 48 h; series mostly up to 45.9 µM; activity, negative = cell killing: at the top concentration; further: nearly all actives have a fitted effect of over 40% in size
Description: CD133+ cells were isolated from GBM patient biopsies and cultured as neurospheres. Neurospheres from four patients were used to screen the NCATS pharmaceutical collection (NPC) library of approved drugs and bioactive compounds. […] The neurospheres were incubated with drugs for 48 hours in 1536-well format, then assayed with an ATP content cell viability assay. […] These hits were cherry picked to confirm activity in the four original GBM lines screened plus three other slower growing GMB lines (unable to yield enough cells for a full primary screen). Variable activities of the confirmed primary hits in the different GBM patient lines were observed. The patient line 206 responded to the greatest number of compounds and line 923 responded to the least amount of active compounds.
On the % scale 0 is the no-effect control and ±100 the full control effect.

| Compound | Potency | activity, negative = cell killing |
| --- | --- | --- |
| COc1cc(CC(C)N)c(OC)cc1Br (stereo not given) | inactive | – |
| NC(=O)OCCCc1ccccc1 | – | -15% (inactive) |
| CCCOC(=O)Cc1ccc(OCC(=O)N(CC)CC)c(OC)c1 | – | -11.3% (inactive) |
| O=C(O)c1nn(Cc2ccc(Cl)cc2Cl)c2ccccc12 | – | -29.2% (inactive) |
| CN(C)CCc1c[nH]c2ccccc12 | – | -0.326% [at 108 µM] (inactive) |
| Oc1ccc([C@H]2CNCc3c2ccc(O)c3O)cc1O | – | -8.58% (inactive) |
| COc1ccc2c3c1O[C@H]1[C@@H](O)C=C[C@H]4[C@@H](C2)N(C)CC[C@@]341 | – | -10.7% [at 91.6 µM] (inactive) |
| CCCN(CCC)CCc1c[nH]c2ccccc12 | – | -18% [at 91.6 µM] (inactive) |
| O=C(N[C@H]1N=C(c2ccccc2F)c2cccc3c2N(CC3)C1=O)c1cc2ccccc2[nH]1 | – | -21.6% (inactive) |
| CCS(=O)(=O)C(C)(C)S(=O)(=O)CC | – | 2.51% (inactive) |
| O=C(CCCN1CCC(n2c(=O)[nH]c3ccccc32)CC1)c1ccc(F)cc1 | – | -18.4% [at 21.2 µM] (inactive) |
| CCC1(c2cccc(O)c2)CCCCN(C)C1 (stereo not given) | – | -12.9% [at 21.2 µM] (inactive) |
| CC[C@H]1C[C@H]2[C@@H]3CCC4=CC(=O)CC[C@@H]4[C@H]3CC[C@]2(C)[C@H]1O | – | -25.1% (inactive) |
| CN(C)C(=O)Oc1cc(OC(=O)N(C)C)cc(C(O)CNC(C)(C)C)c1 (stereo not given) | – | -14.1% [at 21.2 µM] (inactive) |
| Cc1ccc(N=CN(C)C=Nc2ccc(C)cc2C)c(C)c1 | – | -12.3% (inactive) |
| OC(O)C(Cl)(Cl)Cl | – | -11.3% (inactive) |
| CC(C)=C[C@@H]1[C@@H](C(=O)OCc2coc(Cc3ccccc3)c2)C1(C)C | – | -28.9% (inactive) |
| CN1CCc2cc(Cl)c(O)cc2[C@H]2c3ccccc3CC[C@@H]21 | – | -23.4% (inactive) |
| COc1ccc(OC)c(CC(C)N)c1 (stereo not given) | – | -19.3% [at 108 µM] (inactive) |
| ClC1=C(Cl)C2(Cl)C(CBr)CC1(Cl)C2(Cl)Cl (stereo not given) | – | -18.6% (inactive) |

| Compound | Potency | activity, negative = cell killing |
| --- | --- | --- |
| CCN(Cc1ccc(Cl)nc1)/C(=C/[N+](=O)[O-])NC | – | -18% (inactive) |
| C[C@H](N)[C@H](O)c1ccc(O)c(O)c1 | – | -23.3% (inactive) |
| O=C(O)Cc1ccccc1 | – | -19.3% (inactive) |
| COCC(=O)N(c1c(C)cccc1C)C(C)C(=O)OC (stereo not given) | – | -8.34% (inactive) |
| CC(C)(C)OC(=O)c1ncn2c1[C@@H]1CCCN1C(=O)c1c(Br)cccc1-2 | – | -5.99% (inactive) |
| CCCCC1C(=O)NC(=O)N(C2CCCCC2)C1=O (stereo not given) | – | -13.3% (inactive) |
| CC(C)C(Br)C(=O)NC(N)=O (stereo not given) | – | -4.31% (inactive) |
| Nc1ccc(N)cc1 | – | -10.3% (inactive) |
| NC(=O)CN1CCCC1=O | – | -17.8% [at 21.2 µM] (inactive) |
| CCOC(=O)NC(O)C(Cl)(Cl)Cl (stereo not given) | – | -5.01% (inactive) |
| Cc1c(Cl)c(=O)oc2cc(OP(=O)(OCCCl)OCCCl)ccc12 | – | -18% (inactive) |
| COc1ccc2[nH]cc(CCN(C(C)C)C(C)C)c2c1 | – | -12.2% [at 108 µM] (inactive) |
| CCC1(c2ccccc2)CCC(=O)NC1=O (stereo not given) | – | -18.5% (inactive) |
| O=c1n(Cl)c(=O)n(Cl)c(=O)n1Cl | – | -9.56% (inactive) |
| CCN(CC)Cc1nccn1-c1ccc([N+](=O)[O-])cc1C(=O)c1ccccc1Cl | – | -0.691% (inactive) |
| CC1N=C(N)OC1c1ccccc1 (stereo not given) | – | -8.77% [at 91.6 µM] (inactive) |
| Oc1c(Br)cc(Br)cc1Br | – | -14.4% (inactive) |
| CCCC[N+]1(C)[C@@H]2CC(OC(=O)[C@H](CO)c3ccccc3)C[C@H]1[C@@H]1O[C@@H]12 (stereo not given in full) | – | -14.3% (inactive) |
| Cc1nnc2n1-c1sc(CCC(=O)N3CCOCC3)cc1C(c1ccccc1Cl)=NC2 | inactive | – |
| Cc1nc2ccccc2c(=O)n1-c1ccccc1Cl | – | -27.7% [at 91.6 µM] (inactive) |
